According to ChEMBL document CHEMBL4513216, “Probing the Open Global Health Chemical Diversity Library for Multistage-Active Starting Points for Next-Generation Antimalarials” (ACS Infect Dis, 2020):
Among all 69,000 compounds or so, about 8,600 (12%) showed an effect of 50% or more. Many of the other results were omitted from the sample, so strong results are more common in it than they were.

Each molecule was assayed on Plasmodium berghei (assay: Screen against P. berghei liver stage (PbLuc), transformed with Luciferase, at 10uM). Details: tested at 10 uM.
Format: functional, HepG2

| Structure (SMILES) | INHIBITION [%] |
| --- | --- |
| CCc1nnc(Nc2cc(C)nc(C3CN(C(C)=O)CCO3)c2)s1 (stereo not drawn) | -4.25 |
| O=C1Nc2ccccc2CN(CC2CC2)C12CCNC2 (stereo not drawn) | 46.6 |
| NC(=O)CN(C(=O)C1Cc2cc(Cl)ccc2O1)C1CCCC1 (stereo not drawn) | 6.83 |
| CC(=O)Nc1ccc(CCC2(NC(=O)C3CC3)CCCCC2)cn1 | 59.2 |
| CN(Cc1cccnc1)[C@@H]1CN(Cc2nccn2C)[C@@H]2CCCO[C@H]12 | -27 |
| CCCc1cnc(C)nc1N1CCC2(CCCO2)CC1 | 13.1 |
| O=C1CCC2(CCN(Cc3nccs3)CC2)CN1CCCO | -47.8 |
| CCS(=O)(=O)N1CCC2(CC1)c1ncc(-c3cccnc3)n1CCN2C | 24.9 |
| Cc1ccccc1N1CCN(c2nc(N(C)C)nc3c2CCNC3)CC1 | 88.5 |
| c1cc(-c2cnccn2)cc(-c2ccn(CCCN3CCCCC3)n2)c1 | 26.9 |
| Cc1ccccc1Cc1nc(CSc2nnc(N)n2C)no1 | 10.7 |
| Cc1c(F)cccc1S(=O)(=O)N(C)CC(C)O (stereo not drawn) | -37.6 |
| Cc1nonc1OCCNc1ncnc2sc3c(c12)CCNC3 | 6.94 |
| Cn1ncc2c(N[C@@H]3C[C@H]4CC[C@@H]3C4)nc(-c3ccncc3)nc21 | 35.1 |
| COCCN1CC[C@@H]2O[C@H](COCc3csc(C)n3)CC[C@@H]21 | 3.11 |
| CC(C)n1c(=O)[nH]c2cn(-c3ccccc3)c(=O)n21 | 6.32 |
| O=C(c1cc[nH]n1)N1CCCC1c1cc(Nc2ccccn2)n[nH]1 (stereo not drawn) | -20.2 |
| c1cncc(CN2CCC(c3csc4nccn34)CC2)c1 | 3.295 |
| COCC1CCCN(C(=O)c2ccc(NC(=O)CC(C)C)c(C)c2)C1 (stereo not drawn) | 4.97 |
| Cc1cccc(CN2Cc3ncn(C)c3C(COCC(=O)N(C)C)C2)n1 (stereo not drawn) | -10.3 |
| CCn1ncc2c1C(COC)N(C(=O)c1cscn1)CC2 (stereo not drawn) | 38.5 |
| CC(C)n1cc(C(=O)N2CCC(n3cc(C(C)(C)C)nn3)CC2)cn1 | 29.8 |
| CCn1nc(C)c(CCNC(=O)c2cccc(-n3cccn3)c2)c1C | 72.5 |

| Structure (SMILES) | INHIBITION [%] |
| --- | --- |
| COCc1ncn2c1CN(C(=O)Nc1ccccc1)CC2 | -22.1 |
| Cc1nc(C(=O)N2CCOC(Cc3ccc(F)cc3)C2)co1 (stereo not drawn) | -23.4 |
| N#Cc1c2n(c3c(=O)[nH]cnc13)CCCCC2 | 23.5 |
| Cc1nc2c(c(C)c1CC(=O)NCc1ccc(F)cc1)c(=O)[nH]n2C | -12.1 |
| COc1cccc(S(=O)(=O)NC(=O)COC2CCCCC2)c1 | 1.78 |
| Cc1ccc(CN(C)C(=O)CN2CCCCC2Cn2cncn2)o1 (stereo not drawn) | 40.5 |
| COC(=O)Cn1c(=O)[nH]c2cn(-c3ccc(C)cc3)c(=O)n21 | -1.04 |
| CN(C)[C@H]1C[C@@H](Cc2cc(CO)on2)C1(C)C | -17.1 |
| COCCOc1cc(C)ccc1NC(=O)N(C)Cc1cnn(C)c1 | -58 |
| CCOCCSc1nnc(-c2cn(CC)nc2OCC)n1C | 1.95 |
| CN1CCN(CCCNC(=O)CCc2nc3cc(Br)cnc3[nH]2)CC1 | 38.9 |
| CCc1nnc(CNc2ccc(CC(=O)N3CCSCC3)cc2)o1 | 84.2 |
| O=C(c1cnc(-c2ccco2)s1)N1CCOc2ncccc21 | -40.6 |
| c1nc(CCNc2nc(C3CC3)nc3c2CCNCC3)c[nH]1 | -3.77 |
| Cc1cc(NC(=O)NCC(O)COc2ccccc2)n(C)n1 (stereo not drawn) | 25.365 |
| CCc1nc(C(=O)N2CCCC2)nn1-c1c(Cl)cccc1Cl | 48.4 |
| CCN1C[C@@H]2[C@@H](OC)CCN(C(=O)Cc3ccsc3)[C@@H]2C1 | 11.2 |
| CS(=O)(=O)c1cncnc1C1CCCN(C(=O)Nc2ccccc2F)C1 (stereo not drawn) | -8.76 |
| Cn1ccc(C(=O)N2C[C@@H]3OCCN(c4ncccn4)[C@@H]3C2)n1 | 18.4 |
| Cc1ccc(CS(=O)(=O)N2CC[C@H]3[C@H]2CC(=O)N3C)cc1 | 15.4 |
| CC(C)N1CCC(C(=O)N2CCc3c(nc(CC4CC4)[nH]c3=O)C2)CC1 | 53.8 |
| COC(=O)C1(NCC(=O)Nc2cc(C)ccc2OC)CCCCC1 | 5.11 |
| COc1ncc(C(=O)NCc2ccc(Br)cc2)cn1 | 59.8 |

| Structure (SMILES) | INHIBITION [%] |
| --- | --- |
| COCCNC(=O)c1sccc1N(C)S(=O)(=O)c1ccc(Cl)cc1 | 51.6 |
| CCN(C)c1ccc(CNC(=O)c2cc(C(N)=O)cs2)cc1F | -59.2 |
| O=C(CC1CC1)N1Cc2nccn2CC(Cn2ncccc2=O)C1 (stereo not drawn) | -13.2 |
| Cc1noc(C)c1CN1CC[C@H](OCC2CC2)[C@@H](Cc2ccccc2)C1 | 53.2 |
| CC(=O)N1CCC(n2nccc2-c2cnc(N3CCCC3)nc2)CC1 | 33.7 |
| CCOc1ccc(NC(=O)C2OC(c3cccs3)=NN2C(C)=O)cc1 (stereo not drawn) | 11.5 |
| C[C@@H]1CN(Cc2ccoc2)C[C@]12CCN(CC(=O)N(C)C)C2=O | 23.5 |
| O=c1c2sccc2nc2n1CCN(Cc1cccs1)CC2 | -3.41 |
| CC(Cn1cccn1)NCc1nc(-c2cccc(Cl)c2)no1 (stereo not drawn) | 26.3 |
| O=C(Cc1ccsc1)N1CCn2cc(CN3CCCC3)nc2C1 | -63.2 |
| O=C(c1ccccc1)N1CCCN(C(=O)c2ncncc2Cl)CC1 | 74 |
| O=C(Cc1ccccc1Cl)Nc1cnn(C2CCOC2)c1 (stereo not drawn) | 51.8 |
| CCC(CC)C(=O)NCCc1ccn(-c2ccccc2)n1 | 15.6 |
| Cc1ccc(NC(=O)c2nc3c(s2)CCCN3C(C)C)cn1 | 63.5 |
| Cc1nc(C(C)NCc2cc(O)c3cccc(F)c3n2)cs1 (stereo not drawn) | -2.48 |
| O=C(Nc1ccccc1)N1CCN(Cc2noc(C3CC3)n2)CC1 | 17.4 |
| c1ccc(NCCn2cc(C3CCCNC3)nn2)cc1 (stereo not drawn) | 56.6 |
| Cc1nn(C)cc1C(=O)N1C[C@@H]2CC[C@H]1CN(S(=O)(=O)N(C)C)C2 | -109 |
| NC(=O)COc1cccc(Cn2cccn2)c1 | -24.9 |
| O=C(c1ccco1)N1C[C@H]2CCCN(Cc3ccc(F)cc3)[C@H]2C1 | 29.4 |
| Cc1nc(CN(C)Cc2nc(-c3sccc3C)oc2C)no1 | 56.3 |
| COCCN1CC(=O)N(C(C)C)C(C)(C)C1 | -1.3 |
